Some of the results follow. Unmarked numbers belong to inactive results. Calls of active or inactive are those of the source.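 How the source made its calls: active means compound lowering the Hsp90 and TPR2A binding signal, whether or not the linker counterscreen also flagged it as an artifact; inactive means the rest.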
Test system: Hsp90 C-terminal peptide / TPR2A co-chaperone interaction
Assay: Confirmation Concentration-Response Assay and Counterscreen for Disrupters of an Hsp90 Co-Chaperone Interaction
Conditions: AlphaScreen TPR2A-His6 / biotin-Hsp90 peptide binding; at 46 µM (top of the series) unless noted
Excerpt: NIH Chemical Genomics Center [NCGC] NIH Molecular Libraries Screening Centers Network [MLSCN] MLSCN Grant: X01 MH077625-01 NCGC Assay Overview: Hsp90 (heat shock protein 90) is the essential molecular chaperone and it accounts for 1-2% of all cytosolic proteins and is critical for the activity of diverse cellular proteins that are involved in a variety of cellular processes, including development, cell cycle, and steroid hormone signaling. Its client proteins include signaling kinases such as IGF1R, Akt, v-Src, Raf-1; regulators of cell survival such as Bcr-Abl; and transcription factors such as mutated p53, estrogen and progesterone receptors. Hsp90 has emerged as an important target for cancer treatment due to its essential role in maintaining transformation and regulating the function of oncogenic signaling proteins. The in vivo function of Hsp90 is regulated by the binding and hydrolysis of ATP at its N-terminal. Geldanamycin binds to ATP site and inhibit Hsp90 function. Geldanamycin and its analogues are under clinical trials in cancer patients. […] This domain contains the binding site for tetratricopeptide repeat (TPR) domains on HOP (Hsp Organizing Protein). TPR is a structural motif used by a significant number of cochaperones by which the in vivo function of Hsp90 is regulated. TPR2A on HOP binds specifically to MEEVD motif of the C-terminal of Hsp90. […]
NCGC Assay Protocol Summary: The assay was performed to confirm activity from an initial qHTS screen, and to counterscreen for alpha screen platform artifacts. All samples were reordered, as powders when available, and sample material was evaluated for impurities and/or incorrect molecular mass at NCGC. […] Plates were read on EnVision (PerkinElmer, Boston, MA).TPR2A-His6 was produced using a bacteria expression system and purified using a well developed method (Ghosh et al., 2000). […] TPR2A-His6 binding to biotin-Hsp90 will bring streptavidin donor beads and nickel chelate acceptor beads (PerkinElmer) together and can be measured by Alpha reading by EnVision (PerkinElmer). […]

SMILES	activity, negative = inhibition
Oc1c(C(c2ccccn2)N2CCOCC2)ccc2cccnc12 (stereo not drawn)	-99.8% [alpha-screen platform artifact] (active)
CCOC(=O)c1c(NC(=O)CSc2nnc(Cc3csc(N)n3)n2C)sc(C)c1C	-99.5% [alpha-screen platform artifact] (active)
Cc1nnc2[nH]c(=O)n(C)c(=O)c2n1	5.91% [at 40 µM]
